Screening results (PubChem BioAssay)
This is a sample that favours compounds with a hit; in the whole collection about 3.4% have one here.
GPR151 ag: activators of human GPR151. PathHunter beta-arrestin GPR151 cells, luminescence. 650,000 compounds, 1% hits. AID 1508602. activation, % at 11.2 µM; in the data active = activation above about 4.9%;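 note: 0% = median of compound wells and 100% = cells with positive control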
MITF inh: human MITF inhibition, primary screen | O75030 | AlphaScreen MITF homodimerization, bead proximity signal | inhibition, % at 2.6 µM | 650,000 compounds, 0.91% hits; in the data active = inhibition above about 50%;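 note: 0% = vehicle wells with protein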
Target sequence (O75030 whole entry, looked up): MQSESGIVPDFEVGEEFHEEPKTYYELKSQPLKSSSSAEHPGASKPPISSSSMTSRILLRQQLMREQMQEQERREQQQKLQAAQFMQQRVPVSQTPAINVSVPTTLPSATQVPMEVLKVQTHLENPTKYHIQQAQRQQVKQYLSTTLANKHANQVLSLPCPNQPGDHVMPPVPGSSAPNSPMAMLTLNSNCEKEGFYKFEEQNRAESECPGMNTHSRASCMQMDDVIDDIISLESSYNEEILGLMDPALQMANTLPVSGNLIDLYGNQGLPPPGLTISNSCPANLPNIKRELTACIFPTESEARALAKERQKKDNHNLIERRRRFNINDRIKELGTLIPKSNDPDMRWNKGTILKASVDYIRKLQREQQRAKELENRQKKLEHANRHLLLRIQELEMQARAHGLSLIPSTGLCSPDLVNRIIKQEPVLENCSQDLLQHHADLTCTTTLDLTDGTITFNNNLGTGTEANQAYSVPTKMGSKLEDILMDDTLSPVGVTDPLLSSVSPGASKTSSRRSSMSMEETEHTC
TEAD-YAP block: TEAD-YAP interaction inhibition | HEK-TIYL cells, TEAD-Gal4/YAP UAS-luciferase luminescence | inhibition, % at 9.12 µM | 640,000 compounds, 1.4% hits; in the data active = inhibition above about 32%;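 note: 0% = median of test compound wells and 100% = reference inhibitor wells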
FBW7 act: activators of human E3 ligase FBW7. 650,000 compounds, 0.13% hits. AlphaScreen FBW7–phospho-cyclin E peptide binding, activator screen. normalized activity (activation), % at 26.1 µM; in the data active = normalized activity above about 1.9%;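 note: purified mutant Fbw7 with reduced substrate affinity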
MITF inh conf: human MITF inhibition, confirmation | shares compounds with MITF inh | AlphaScreen MITF homodimerization, biotin/His-MITF beads | inhibition, % at 2.6 µM | 4,700 compounds, 16% hits;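 active = inhibition above a cutoff derived from the DMSO control wells, cut at about 28% in these data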;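 note: 0% = MITF dimer wells with DMSO only; inhibitors lower the bead chemiluminescence by keeping MITF from dimerizing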
AlphaScreen DR: counter-screen: compounds optically interfering with AlphaScreen; shares compounds with MITF inh; AlphaScreen optical interference counterscreen, cell-free; IC50, µM; 480 compounds, 6% hits; AID 1259373; call rule not given here
AS interf ctr: counter-screen: compounds optically interfering with AlphaScreen | shares compounds with MITF inh | LysRS AlphaScreen counterscreen, signal interference, triplicate | inhibition, % at 2.6 µM | 4,700 compounds, 7.6% hits;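 active = inhibition above a cutoff derived from the DMSO control wells, cut at about 30% in these data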
Starred values were filed as active, the others as inactive; · = no result given.

SMILES	GPR151 ag	MITF inh	TEAD-YAP block	FBW7 act	MITF inh conf	AS interf ctr	others
O=C(NCc1ccc2c(c1)OCO2)C1(S(=O)(=O)c2ccc(Cl)cc2)CC1	1	88*	10	0	-2	-4
CN(C)CCN(C)Cc1ccc([N+](=O)[O-])cc1	-1	83*	6	1	16	21
CN1CCN(CCOCCOc2cccc(Br)c2)CC1	-1	72*	10	0	5	5
Cc1[nH]c2ccc(-c3n[nH]c(=S)n3-c3ccc(Oc4ccccc4)cc3)cc2c1C	1	0	15	0	·	·
COc1ccc(CCC(=O)N2CCC(Cn3ccnc3C(C)C)CC2)cc1	0	5	17	1	·	·
CCOC(=O)c1cc2c(c(CSc3nc4ccccc4c(=O)n3CCc3ccccc3)c1)OCOC2	1	69*	-5	0	-11	-9
COc1ccc(NC(=S)NCC(C)C)c(OC)c1	0	65*	7	0	12	14
c1ccc(-c2cc3ccccc3[nH]2)nc1	-3	17	-38	0	·	·
O=[N+]([O-])c1ccc(-c2nc(-c3ccccc3Cl)no2)cc1	1	-7	0	0	·	·
CCN1CCC(=O)N(C)c2ccccc21	4	-5	-1	0	·	·
COc1ccc2nc(Nc3nc(-c4cccnc4)cs3)sc2c1	0	14	4	0	·	·
C=CCc1cccc(Cl)c1OCCN1CCNCC1	0	56*	7	0	-14	-2
CCOc1ccc2nc(NC(=O)c3cccs3)sc2c1	-9	-12	31	0	·	·
CC(/C=C1N=C(/C=C/c2cccc(Cl)c2Cl)OC\1=O)=C\c1ccccc1	-1	3	-2	0	·	·
COc1cc(CN(C)CCc2ccccn2)cc(OC)c1OC	0	74*	3	0	12	19
COC(=O)c1ccc(C2c3c(oc4ccccc4c3=O)C(=O)N2CCN2CCOCC2)cc1 (stereo not given)	1	-1	-16	0	·	·
CN1CCN(CC(O)Cn2cc(/C=N/O)c3ccccc32)CC1 (stereo not given)	-2	59*	-3	0	13	11
O=C(CNCc1ccccc1Cl)Nc1ccc(C(=O)N2CCCCC2)cc1	0	72*	0	0	16	18
Clc1ccccc1CN1CCN(Cc2ccco2)CC1	1	69*	-20	0	16	16
COc1ccc(CN2CCN(Cc3ccc(C(F)(F)F)cc3)CC2)cc1OC	-2	24	14	0	·	·
CC(NS(=O)(=O)c1ccc(S(=O)(=O)NCc2ccccc2)cc1)c1cccs1 (stereo not given)	0	22	2	0	·	·
Cc1cccc(OCC(=O)NCCc2ccc(N3CCCC3)cc2)c1	0	53*	2	-1	-2	-1
C=CCN1C(=Nc2cccnc2)SCC1(O)c1ccc(C)cc1 (stereo not given)	0	15	25	0	·	·
Clc1ccccc1OCCCCN1CCNCC1	-1	54*	-6	0	-6	-7
COc1ccc(Nc2c3c(nc4ccccc24)CCC3)cc1	1	15	18	1	·	·
SMILES	GPR151 ag	MITF inh	TEAD-YAP block	FBW7 act	MITF inh conf	AS interf ctr	others
NC(=O)C1CCN(c2ccc(N3C(=O)C4C5C=CC(C5)C4C3=O)cc2[N+](=O)[O-])CC1 (stereo not given)	0	9	-14	0	·	·
O=C(CCC(=O)N1CCN(c2ccccc2)CC1)N1CCN(c2ccccc2)CC1	-1	15	7	0	·	·
CC1(O)Cc2[nH][nH]c(=O)c2C(c2ccccc2)C1C(=O)OCc1ccccc1 (stereo not given)	0	-17	-12	0	·	·
CC(=O)Nc1ccc(-c2ccncc2-c2ccc(S(N)(=O)=O)cc2)cc1	0	55*	-1	0	47*	38*
NC(=O)/C(=C\c1ccccc1)NC(=O)c1ccccc1Br	-1	-2	5	0	·	·
CN(C)c1ccc(/C=N/NC(=O)c2cc(O)cc(O)c2)cc1	-2	22	2	1	·	·
Fc1ccccc1OCCN1CCOCC1	1	45	6	0	·	·
COc1ccc(-c2noc(CN(C)C3CCCCC3)n2)cc1	-1	19	-8	1	·	·
CC(CNC(=O)c1nnc(Cc2ccccc2Cl)o1)c1ccccc1 (stereo not given)	0	-2	12	0	·	·
CCN(CC)c1ccc(C2C(C#N)=C(N)N(c3cccc([N+](=O)[O-])c3)C3=C2C(=O)CCC3)cc1 (stereo not given)	-1	19	4	1	·	·
CC1CCC(N2CCN(Cc3cccc([N+](=O)[O-])c3)CC2)CC1 (stereo not given)	0	60*	-6	0	2	0
CCc1nnc(/N=C2\SC(=O)/C(=C/c3ccc(OC)cc3)N2c2ccccc2)s1	0	8	-44	0	·	·
COc1ccc(C2CCN(Cc3cccnc3)CC2)cc1	0	64*	2	0	10	9
CC(=O)N1CCN(c2ccc(NC(=S)NC(=O)c3ccccc3)cc2)CC1	0	52*	-7	0	8	20
O=C(c1ccc2c(c1)ncn2-c1ccc(F)cc1F)N1CCOCC1	0	18	-58	0	·	·
Cc1ccc(CN2CCc3nnc(C(NC(=O)C4CCOC4)C(C)C)n3CC2)s1 (stereo not given)	0	6	7	0	·	·
COc1ccccc1C(C)N(C)Cc1nc(-c2ccc(OC)c(OC)c2OC)no1 (stereo not given)	-1	0	-17	0	·	·
COc1ccccc1C(=O)N1CCN(Cc2ccc(Cl)cc2)CC1	0	55*	11	0	1	1
Nc1nc(NCCCN2CCCC2=O)cc(NCc2cccnc2)n1	1	2	8	0	·	·
O=C(c1ccncc1)N1CCN(CC2CC=CCC2)CC1 (stereo not given)	0	73*	7	0	-6	0
CCOC(=O)C1=C(C)NC(=O)NC1c1ccc([N+](=O)[O-])cc1 (stereo not given)	1	1	1	1	·	·
CCCc1[nH]nc2c1C(c1ccc(OC)cc1OC)C(C#N)=C(N)O2 (stereo not given)	-1	61*	-1	0	11	17
Oc1ccc(CN2CCOCC2)c2cccnc12	0	91*	67*	0	99*	99*
CSc1ccccc1NC(=O)CC1Sc2ccc(C(F)(F)F)cc2NC1=O (stereo not given)	-1	56*	-4	0	-4	-6
CCn1c2ccccc2c2cc(CN3CCN(Cc4cc(OC)c(OC)c(OC)c4)CC3)ccc21	-1	61*	1	1	1	2
COc1ccc(C(c2nnnn2Cc2ccccc2)N2CCOCC2)cc1OC (stereo not given)	1	-11	-10	0	·	·
CCCOc1ccc(/C=N/NC(=O)c2cccs2)cc1	-5	11	-29	0	·	·
COc1cc(/C=C2/C(=N)N3N=C(CC(C)C)SC3=NC2=O)ccc1OCc1ccc(F)cc1	-1	7	-29	0	·	·
CCN1CCN(C(C)C(=O)NC(c2ccccc2)c2ccccc2)CC1 (stereo not given)	0	61*	-5	0	11	14
